{"source": "PubChem BioAssay AID2717", "about": "(Broad Institute, 2010)", "note": "Screen size: about 300,000 compounds; about 3,200 (1.1%) were called active. No stated cut-off is given here; in the data, active means inhibition above about 75%; inconclusive means no clear call, values can overlap the other calls; inactive means below that; tested in HMLE shEcad cells. For the sample, actives were picked, then their nearest neighbours and some compounds at random.", "data": [{"experiment": "cancer stem cell viability inhibitors, primary screen, luminescence (AID 2717)", "conditions": "cancer stem cell-like cells viability, at 7.5 µM, active compounds read high", "values": [{"smiles": "COc1ccccc1C(=O)COC(=O)COc1ccc(C#N)cc1", "inhibition": "2.49% (inactive)"}, {"smiles": "C/C(N)=C(/C#N)C(=O)COC(=O)c1cc(-c2ccc(C)cc2)nc2ccccc12", "inhibition": "101% (active)"}, {"smiles": "Cn1cncc1C#Cc1c(-c2ccsc2)sc2ccccc12", "inhibition": "107% (active)"}, {"smiles": "COCC(C)n1c(SCC(=O)NC2CCCCC2C)nc2ccccc2c1=O", "note": "(centres undefined)", "inhibition": "4.54% (inactive)"}, {"smiles": "CC1=NN(c2ccc(Cl)c(C(=O)O)c2)C(=O)/C1=C/c1ccc(-c2ccccc2[N+](=O)[O-])o1", "inhibition": "12.7% (inactive)"}, {"smiles": "CCCCOc1ccc(C(=O)NCC(=O)OCC(=O)c2c(N)n(C)c(=O)n(C)c2=O)cc1", "inhibition": "11.8% (inactive)"}, {"smiles": "COc1ccc(S(=O)(=O)N2CCN(C(C)C(=O)Nc3ccc(C(C)C)cc3)CC2)cc1", "note": "(centres undefined)", "inhibition": "-10.6% (inactive)"}, {"smiles": "O=C(CN1C(=O)c2ccc([N+](=O)[O-])cc2C1=O)Nc1nnc(C2CC2)s1", "inhibition": "-20.4% (inactive)"}, {"smiles": "O=C(Nc1cc(S(=O)(=O)Nc2ccc(Cl)cc2)ccc1O)c1ccc(F)cc1F", "inhibition": "18.9% (inactive)"}, {"smiles": "C=CC[C@@H](CC(=O)N[C@@H](CO)Cc1ccccc1)C(=O)NCCOC(=O)[C@@H](CC=C)CC(=O)OC(C)(C)C", "inhibition": "-6.46% (inactive)"}, {"smiles": "COc1ccc(/C=C/C(=O)Nc2ccc(C)cc2)cc1S(=O)(=O)N1CCOCC1", "inhibition": "-2.38% (inactive)"}, {"smiles": "O=C(NCCc1ccccc1)C1CCN(S(=O)(=O)c2ccc(Br)s2)CC1", "inhibition": "-3.18% (inactive)"}, {"smiles": "NCCN1CCN2C(=O)CN(C(=O)c3ccccc3)CC12", "note": "(centres undefined)", "inhibition": "-9.2% (inactive)"}, {"smiles": "O=C(O)c1cccc(S(=O)(=O)Nc2ccc(O)cc2Sc2nc3ccccc3s2)c1", "inhibition": "-15.7% (inactive)"}, {"smiles": "O=C(Cc1nc2ccccc2[nH]c1=O)c1ccc(Cl)cc1", "inhibition": "-22.9% (inactive)"}, {"smiles": "COc1cc(OC)nc(S(C)(=O)=O)n1", "inhibition": "2.64% (inactive)"}, {"smiles": "Cn1c(N)c(C(=O)COC(=O)c2cccc(S(=O)(=O)N3CCOCC3)c2)c(=O)n(C)c1=O", "inhibition": "8.64% (inactive)"}, {"smiles": "COc1ccc2[nH]c(=S)cc(C)c2c1", "inhibition": "-16.3% (inactive)"}, {"smiles": "CSc1ccc(/C=N\\NC(=O)COc2ccc(Cl)cc2Br)cc1", "inhibition": "-0.83% (inactive)"}, {"smiles": "COc1cccc(/C=C/c2ccc3ccccc3n2)c1OC(C)=O", "inhibition": "104% (active)"}, {"smiles": "CNC[C@@H]1Oc2c(NS(C)(=O)=O)cccc2C(=O)N([C@@H](C)CO)C[C@H]1C", "inhibition": "-11.8% (inactive)"}, {"smiles": "Cn1nc(C(F)(F)F)c(C(=O)Nc2cccc(C(F)(F)F)c2)c1SCc1ccc(Cl)cc1", "inhibition": "105% (active)"}, {"smiles": "O=C(/C=C/c1ccccc1[N+](=O)[O-])OCC(=O)N1CCCC1", "inhibition": "-16.9% (inactive)"}, {"smiles": "COc1cc(/C=C(\\C#N)c2nc3ccccc3[nH]2)ccc1O", "inhibition": "33.3% (inactive)"}, {"smiles": "O=C1COc2ccc(C(=O)COC(=O)c3ccccc3Cl)cc2N1", "inhibition": "-17.8% (inactive)"}, {"smiles": "Cc1cccc(-c2nc(Nc3ccc(O)cc3)c3ccccc3n2)c1", "inhibition": "94% (active)"}, {"smiles": "COc1ccccc1-c1sc2ccccc2c1-c1ccc(Br)nc1", "inhibition": "31.6% (inactive)"}, {"smiles": "COc1ccc(-c2csc3nc(-c4ccccc4F)oc(=O)c23)cc1OC", "inhibition": "98.7% (active)"}, {"smiles": "Cc1ccc(CC(=O)Nc2ccc(S(=O)(=O)N3CCOCC3)cc2)cc1C", "inhibition": "6.62% (inactive)"}, {"smiles": "O=C(NCC#CCSc1nnc(-c2cccc3ccccc23)o1)c1cccs1", "inhibition": "44.4% (inactive)"}, {"smiles": "COc1ccc(S(=O)(=O)N2CCOCC2)cc1NC(=O)CSc1nnc(NC2CC2)s1", "inhibition": "-7.56% (inactive)"}, {"smiles": "O=C(CN1CCN(c2ccc(F)cc2)CC1)Nc1ccccc1", "inhibition": "-1.5% (inactive)"}, {"smiles": "CC(C)(C)OC(=O)C[C@@H]1C/C=C\\C[C@@H](CC(=O)N[C@@H](CO)Cc2ccccc2)C(=O)N2CCC[C@H]2COC1=O", "inhibition": "-16.5% (inactive)"}, {"smiles": "O=C(Nc1cc(S(=O)(=O)N2CCCCC2)ccc1Cl)C1COc2ccccc2O1", "note": "(centres undefined)", "inhibition": "-13.5% (inactive)"}, {"smiles": "CCn1c(C)c(C)c2cc(C(=O)N3CCN(c4cccc(C)c4C)CC3)ccc21", "inhibition": "120% (active)"}, {"smiles": "CN(CC(=O)NCCc1ccc(S(N)(=O)=O)cc1)CC(=O)Nc1ccc(F)c(F)c1F", "inhibition": "-16.9% (inactive)"}, {"smiles": "COc1ccc(C2(C)ON(c3ccccc3C(F)(F)F)C2=O)cc1", "note": "(centres undefined)", "inhibition": "6.61% (inactive)"}, {"smiles": "O=C(CCNC(=O)c1ccc(Cl)cc1)NC1CCCc2ccccc21", "note": "(centres undefined)", "inhibition": "27% (inactive)"}, {"smiles": "Cc1ccc(C)c(NC(=O)CN(C)C(=O)COc2ccc3ccccc3c2)c1", "inhibition": "-11.2% (inactive)"}, {"smiles": "COc1ccccc1N(CCOc1ccccc1)S(=O)(=O)c1ccccc1", "inhibition": "7.81% (inactive)"}, {"smiles": "COCCCNC(=O)CSc1nc2ccc(N3CCOCC3)cc2c(=O)n1CCc1ccccc1", "inhibition": "20.5% (inactive)"}, {"smiles": "CCC(CO)Oc1cc(NC(=O)c2cccc(F)c2)c2ncn(C(C)C)c2c1", "note": "(centres undefined)", "inhibition": "-13.2% (inactive)"}, {"smiles": "COc1cc(/C=C/C(=O)OCC(=O)NCCCc2ccccc2)ccc1O", "inhibition": "14.6% (inactive)"}, {"smiles": "COc1ccc(-c2c(-c3cc(OC)cc(OC)c3)n(C)c3ccc(-c4ccn[nH]4)cc23)cc1", "inhibition": "109% (active)"}, {"smiles": "Cc1c(Cl)cnc(NC(=O)COC(=O)C2CCCC2)c1Cl", "inhibition": "-15.8% (inactive)"}, {"smiles": "Cc1ccc(OCc2nc3ccccc3n2C)cc1", "inhibition": "-4.74% (inactive)"}, {"smiles": "CCN(CC)c1ccc(/C=N/NC(=O)c2cnccn2)c(O)c1", "inhibition": "102% (active)"}, {"smiles": "O=[N+]([O-])c1ccc(N=Cc2c(O)ccc3ccccc23)cc1", "inhibition": "12.2% (inactive)"}, {"smiles": "Cc1ccc(Nc2c3c(nc4ccccc24)CCC3)cc1", "inhibition": "2.02% (inactive)"}, {"smiles": "COCCn1c(C)cc(C(=O)CN2c3cccc4cccc(c34)S2(=O)=O)c1C", "inhibition": "12.1% (inactive)"}, {"smiles": "CC1(c2ccccc2)NC(=O)N(CC(=O)N2CC(=O)Nc3ccccc32)C1=O", "note": "(centres undefined)", "inhibition": "-24.5% (inactive)"}, {"smiles": "O=C(CN1C(=O)NC2(CCCC2)C1=O)Nc1cc(C(F)(F)F)ccc1N1CCOCC1", "inhibition": "-16.7% (inactive)"}, {"smiles": "COc1cc(/C=C2\\Oc3ccc(C#Cc4ccc(O)cc4)cc3C2=O)cc(OC)c1", "inhibition": "115% (active)"}, {"smiles": "CC[C@]1(O)C[C@@H]2CN(CCc3c([nH]c4ccccc34)[C@@](C(=O)OC)(c3cc4c(cc3OC)N(C)[C@H]3[C@@](O)(C(=O)OC)[C@H](OC(C)=O)[C@]5(CC)C=CCN6CC[C@]43[C@@H]65)C2)C1", "inhibition": "80.5% (active)"}, {"smiles": "Cc1nnsc1C(=O)N/N=C/c1ccccc1Cl", "inhibition": "-13.9% (inactive)"}, {"smiles": "O=C(COC(=O)c1c2c(nc3ccccc13)/C(=C\\c1cccs1)CCC2)Nc1ccccc1Cl", "inhibition": "73.5% (inactive)"}, {"smiles": "COc1ccc(CCNc2nc(C)cc(C)n2)cc1OC", "inhibition": "-36.8% (inactive)"}, {"smiles": "Cc1sc2ncnc(N3CCC(C(=O)Nc4ccc(F)cc4Cl)CC3)c2c1C", "inhibition": "4.03% (inactive)"}, {"smiles": "COc1ccc(-c2nn(-c3ccccc3)cc2/C=N/Nc2ccccn2)cc1OC", "inhibition": "10.5% (inactive)"}, {"smiles": "O=C(/C=C/c1ccc(Cl)c([N+](=O)[O-])c1)c1ccc(O)cc1", "inhibition": "80.8% (active)"}, {"smiles": "Cc1cc(C)cc(OCC(=O)OCC(=O)NC2CCCC2)c1", "inhibition": "7.95% (inactive)"}, {"smiles": "COc1ccc2c(c1)O/C(=C\\c1ccccc1O)C2=O", "inhibition": "-1.63% (inactive)"}, {"smiles": "O=S(=O)([N-]c1nc2ccccc2nc1-[n+]1ccc(Cc2ccccc2)cc1)c1ccc(Br)s1", "inhibition": "98.5% (active)"}, {"smiles": "Oc1ccccc1C1=NN(c2ccccc2)C(c2ccccc2)C1", "note": "(centres undefined)", "inhibition": "84.6% (active)"}, {"smiles": "Cc1cccc(OCC(=O)OCC(=O)Nc2ccc(Cl)cn2)c1", "inhibition": "0.766% (inactive)"}, {"smiles": "O=C(O)CCn1cc(/C=C/C(=O)c2ccc(Cl)cc2)c(-c2cccc(Br)c2)n1", "inhibition": "78.2% (active)"}, {"smiles": "COc1ccc(/C=C/c2nnc(NC(=O)C(C)C)s2)cc1", "inhibition": "-1.02% (inactive)"}, {"smiles": "COc1cccc(C2=CC(=O)C[C@H](c3ccc(OC)c(OC)c3)C2)c1", "inhibition": "-9.08% (inactive)"}, {"smiles": "CCOC(=O)[C@H]1[C@H]2COc3ccccc3[C@@H]2N2C(=O)CN(Cc3ccccc3)C(=O)[C@@]12C", "inhibition": "-9.72% (inactive)"}, {"smiles": "CCN(C(=O)CSc1cccc[n+]1[O-])c1ccccc1", "inhibition": "7% (inactive)"}, {"smiles": "Cc1cccc(-c2oc3ccc(-c4ccc5c(c4)OCO5)cc3c2C#Cc2cncn2C)c1", "inhibition": "94.9% (active)"}, {"smiles": "Cc1ccc(Br)c(NS(=O)(=O)c2cccc(C(=O)N3CCNC(=O)C3)c2)c1", "inhibition": "-15.2% (inactive)"}, {"smiles": "CCCCNc1nc2c(c(=O)n(C)c(=O)n2C)n1Cc1cccc(OC)c1", "inhibition": "-3.15% (inactive)"}, {"smiles": "CN(CC(=O)Nc1ccc(Cl)cc1)C(=O)c1ccc(COc2ccccc2)cc1", "inhibition": "22.8% (inactive)"}, {"smiles": "c1ccc(-c2ccccc2OCCN2CCCCC2)cc1", "inhibition": "0.336% (inactive)"}, {"smiles": "CN1C(=O)[C@H]2[C@@H](/C=C/c3ccccc3)N3C(=O)CN(Cc4ccc(-c5ccccc5)cc4)C(=O)[C@@]3(C)[C@H]2C1=O", "inhibition": "-4% (inactive)"}, {"smiles": "COC(=O)CSc1ncnc2c1cnn2-c1ccc(C)cc1C", "inhibition": "8.04% (inactive)"}, {"smiles": "Cc1ccccc1-c1cc(C(=O)NCc2cccs2)n(CC2CC(c3cccnc3)=NO2)n1", "note": "(centres undefined)", "inhibition": "10.1% (inactive)"}, {"smiles": "Cc1ccc(C)c(NC(=S)NNC(=O)c2csc(C)c2)c1", "inhibition": "3.04% (inactive)"}, {"smiles": "CC(C)c1ccccc1OCC(O)CN(CC(O)COc1cccc2ccccc12)C(C)C", "note": "(centres undefined)", "inhibition": "102% (active)"}, {"smiles": "C[C@H](NS(=O)(=O)c1ccc(Cl)cc1)C(=O)OCC(=O)N1CCOCC1", "inhibition": "17.5% (inactive)"}, {"smiles": "COc1cc(SC#N)ccc1N=Cc1c(C)[nH]n(-c2ccc(C)cc2)c1=O", "inhibition": "84.4% (active)"}, {"smiles": "Cc1ccc2c(N)c(C(=O)c3ccccc3)sc2n1", "inhibition": "45.8% (inactive)"}, {"smiles": "Cc1ccc(C(=O)O)cc1NC(=O)c1ccc(Cn2nc(C)c(Cl)c2C)o1", "inhibition": "-28.7% (inactive)"}, {"smiles": "CCN(C[C@H]1N[C@@](CC)(C(=O)OC)[C@H]2C(=O)N(C)C(=O)[C@@H]12)C(=O)Nc1ccc(F)cc1", "inhibition": "-20.7% (inactive)"}, {"smiles": "Cc1ccccc1SCC(=O)OCC(=O)N1CC(=O)Nc2ccccc21", "inhibition": "-8.14% (inactive)"}, {"smiles": "CCOc1ccccc1NC(=O)CCc1ccc(C)o1", "inhibition": "0.408% (inactive)"}, {"smiles": "COc1cc(/C=C/C(=O)Nc2ccc(OC)c(S(=O)(=O)N3CCOCC3)c2)ccc1OCC#N", "inhibition": "42.4% (inactive)"}, {"smiles": "COCCN(C(=O)c1ccco1)c1nnc(-c2ccc(OC)cc2)s1", "inhibition": "-23% (inactive)"}]}]}
